From PubChem BioAssay (Tox21)
Inconclusive results are not listed. Entries that show only a call come without a potency. Active and inactive are the calls of the source. Unless noted, calls follow the shape of the dose curve; as a rule, active = well fitted curve in the direction sought with a large enough effect in the repeat runs; inconclusive = weak or mixed curves; inactive = no such curve, though single readings can be large; an effect the other way counts as inactive or inconclusive.

How the values were obtained:
[1] = qHTS assay to identify small molecule agonists of the peroxisome proliferator-activated receptor delta (PPARd) signaling pathway - cell viability counter screen (AID 743211); also: nearly all actives have a fitted effect of over 55% in size
Summary of the method: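 Tox21 library compounds, delivered in DMSO, were incubated 17 h with PPARd-bla HEK293H cells; cytotoxicity was taken from CellTiter-Glo luminescence read 30 min after reagent addition.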

[2] = biological target: Peroxisome proliferator-activated receptor delta (Homo sapiens) (UniProt Q03181); assay: qHTS assay to identify small molecule agonists of the peroxisome proliferator-activated receptor delta (PPARd) signaling pathway (AID 743212; calls by dose curve)
Summary of the method: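 Read-out: beta-lactamase FRET fluorescence after 2 h room-temperature incubation with LiveBLAzer B/G substrate. Cells were HEK293H carrying a UAS-bla reporter for PPARd, treated at 37 C with DMSO-dissolved compounds.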

[3] = qHTS assay to identify small molecule antagonists of the peroxisome proliferator-activated receptor delta (PPARd) signaling pathway - cell viability counter screen (AID 743213); also: nearly all actives have a fitted effect of over 50% in size
Summary of the method: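 HEK293H cells with the PPARd UAS-bla reporter, co-treated 17 h at 37 C with compounds and L165041 (300 nM final), were lysed with CellTiter-Glo. Luminescence indicated viable cell content.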

[4] = qHTS assay to identify small molecule agonists of the farnesoid-X-receptor (FXR) signaling pathway - cell viability counter screen (AID 743218); also: nearly all actives have a fitted effect of over 45% in size
Summary of the method: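 Readout: CellTiter-Glo luminescence, 30 min RT, multiplexed after the FXR-bla FRET reading. HEK 293T FXR-UAS-bla cells received compound 5 h post-plating and were incubated 16 h at 37 C.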

[5] = qHTS assay to identify small molecule antagonists of the farnesoid-X-receptor (FXR) signaling pathway - cell viability counter screen (AID 743221; active = well fitted cell-killing curve with a large enough effect in the repeat runs, not every such curve was filed as active; also: nearly all actives have a fitted effect of over 50% in size)
Summary of the method: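 Cytotoxicity is taken from ATP luminescence (CellTiter-Glo, 30 min, room temperature) in FXR-bla HEK 293T cells previously incubated 16 h at 37 C with compound and chenodeoxycholic acid at 50 uM final.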

[6] = biological target: Vitamin D3 receptor (Homo sapiens) (UniProt P11473); assay: qHTS assay to identify small molecule agonists of the vitamin D receptor (VDR) signaling pathway (AID 743222; calls by dose curve)
Summary of the method: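 Following 4 h attachment at 37C, VDR-bla cells (2,000 per well) received DMSO-dissolved compounds or controls. After 16 h incubation, LiveBLAzer B/G FRET substrate was added and fluorescence read 2 h later at room temperature.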

[7] = biological target: Peroxisome proliferator-activated receptor delta (Homo sapiens) (UniProt Q03181); assay: qHTS assay to identify small molecule antagonists of the peroxisome proliferator-activated receptor delta (PPARd) signaling pathway (AID 743215; active = well fitted inhibition curve with a large enough effect in the signal ratio in the repeat runs, not every such curve was filed as active; the % refers to the signal ratio;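 also: cells stimulated with agonist L165041 at 300 nM final during compound exposure; series mostly up to about 62 µM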)
Summary of the method: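 Fluorescence from cleaved LiveBLAzer B/G FRET substrate (2 h, room temperature) reports PPARd-driven beta-lactamase in HEK293H UAS-bla cells. Cells had been treated 17 h at 37 C with compound plus 300 nM final L165041.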

[8] = biological target: Bile acid receptor (Homo sapiens) (UniProt Q96RI1); assay: qHTS assay to identify small molecule agonists of the farnesoid-X-receptor (FXR) signaling pathway (AID 743220; active = well fitted activation curve with a large enough effect in the signal ratio in the repeat runs, not every such curve was filed as active; the % refers to the signal ratio)
Summary of the method: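 FXR-UAS-bla HEK 293T cells carrying a UAS-driven beta-lactamase reporter were plated for 5 h at 37C/5% CO2, then exposed to DMSO-dissolved Tox21 10K compounds for 16 h at 37C. A LiveBLAzer B/G FRET substrate was loaded for 2 h at room temperature before fluorescence reading.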

[9] = biological target: Vitamin D3 receptor (Homo sapiens) (UniProt P11473); assay: qHTS assay to identify small molecule antagonists of the vitamin D receptor (VDR) signaling pathway (AID 743223; active = well fitted inhibition curve with a large enough effect in the signal ratio in the repeat runs, not every such curve was filed as active; the % refers to the signal ratio)
Summary of the method: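 Quantitative HTS in VDR-bla reporter cells stimulated with 1alpha,25-dihydroxyvitamin D3, 3 nM final. Compound exposure 16 h, 37C, 5% CO2. Read-out: beta-lactamase FRET substrate fluorescence, 2 h RT.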

[10] = biological target: Bile acid receptor (Homo sapiens) (UniProt Q96RI1); assay: qHTS assay to identify small molecule antagonists of the farnesoid-X-receptor (FXR) signaling pathway (AID 743217; active = well fitted inhibition curve with a large enough effect in the signal ratio in the repeat runs, not every such curve was filed as active; the % refers to the signal ratio; also: potency is read from the fitted curve at half-maximal effect)
Summary of the method: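 FRET fluorescence after 2 h room-temperature LiveBLAzer loading gives the readout. Prior step: FXR-bla HEK 293T cells, seeded and incubated 5 h, received test compounds plus 50 uM final CDCA for 16 h at 37 °C.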

Vitamin D3 receptor (Homo sapiens), sequence (P11473 whole entry, looked up): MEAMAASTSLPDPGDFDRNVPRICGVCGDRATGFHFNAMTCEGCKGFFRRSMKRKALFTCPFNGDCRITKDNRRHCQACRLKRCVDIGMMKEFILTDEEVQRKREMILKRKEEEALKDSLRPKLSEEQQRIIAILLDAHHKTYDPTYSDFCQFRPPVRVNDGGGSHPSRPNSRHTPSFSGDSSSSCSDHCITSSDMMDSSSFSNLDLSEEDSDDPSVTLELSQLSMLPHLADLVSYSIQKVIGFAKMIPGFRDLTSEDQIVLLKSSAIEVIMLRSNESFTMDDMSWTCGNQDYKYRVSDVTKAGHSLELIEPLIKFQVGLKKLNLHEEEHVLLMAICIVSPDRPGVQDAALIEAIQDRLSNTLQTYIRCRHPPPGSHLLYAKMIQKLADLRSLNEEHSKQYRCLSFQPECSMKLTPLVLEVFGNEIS
Bile acid receptor (Homo sapiens), sequence (Q96RI1 whole entry, looked up): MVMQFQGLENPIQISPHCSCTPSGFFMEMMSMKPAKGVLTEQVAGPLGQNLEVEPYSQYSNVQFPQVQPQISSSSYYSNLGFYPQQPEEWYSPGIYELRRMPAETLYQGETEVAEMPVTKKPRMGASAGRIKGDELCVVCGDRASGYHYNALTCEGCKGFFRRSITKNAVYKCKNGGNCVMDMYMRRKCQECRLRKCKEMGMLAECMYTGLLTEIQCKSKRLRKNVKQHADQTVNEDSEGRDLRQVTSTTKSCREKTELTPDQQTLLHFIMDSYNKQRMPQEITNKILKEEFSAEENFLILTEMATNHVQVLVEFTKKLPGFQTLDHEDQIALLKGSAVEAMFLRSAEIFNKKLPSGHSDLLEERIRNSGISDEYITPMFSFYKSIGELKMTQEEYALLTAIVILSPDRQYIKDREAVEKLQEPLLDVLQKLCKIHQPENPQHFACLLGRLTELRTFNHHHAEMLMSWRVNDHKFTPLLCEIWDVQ
Peroxisome proliferator-activated receptor delta (Homo sapiens), sequence (Q03181 whole entry, looked up): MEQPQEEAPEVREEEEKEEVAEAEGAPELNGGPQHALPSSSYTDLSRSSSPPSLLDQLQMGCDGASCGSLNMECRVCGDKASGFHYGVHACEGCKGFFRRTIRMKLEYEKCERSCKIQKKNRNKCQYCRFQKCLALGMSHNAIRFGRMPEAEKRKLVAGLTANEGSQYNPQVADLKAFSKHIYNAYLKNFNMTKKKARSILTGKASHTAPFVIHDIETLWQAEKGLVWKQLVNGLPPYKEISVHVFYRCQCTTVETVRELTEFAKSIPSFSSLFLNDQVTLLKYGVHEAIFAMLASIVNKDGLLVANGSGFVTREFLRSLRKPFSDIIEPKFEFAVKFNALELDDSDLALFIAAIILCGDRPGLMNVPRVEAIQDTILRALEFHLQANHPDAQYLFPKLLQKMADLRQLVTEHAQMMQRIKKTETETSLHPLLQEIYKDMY

Row | SMILES | Potency [1] | outcome [2] | outcome [3] | Potency [4] | outcome [5] | outcome [6] | outcome [7] | outcome [8] | outcome [9] | Potency [10]
1 | C#C[C@]1(O)C=C[C@H]2[C@@H]3CCC4=CC(=O)CC[C@@H]4[C@H]3CC[C@@]21CC | inactive | inactive | inactive | inactive | inactive | inactive | – | – | – | –
2 | N#Cc1c(Cl)cccc1Cl | inactive | inactive | inactive | – | inactive | – | inactive | – | – | –
3 | CC(CCc1ccccc1)NC(C)C(O)c1ccc(O)cc1 (configuration not stated) | inactive | inactive | inactive | inactive | inactive | inactive | – | – | – | –
4 | CCN(CC)C(=O)[C@@H]1C=C2c3cccc4[nH]cc(c34)C[C@H]2N(C)C1 | inactive | inactive | – | inactive | – | – | inactive | inactive | – | –
5 | COC(=O)c1c(C(F)F)nc(C(F)(F)F)c(C2=NCCS2)c1CC(C)C | inactive | inactive | inactive | – | – | inactive | inactive | – | inactive | –
6 | C=C(C)[C@@H]1CC=C(C=O)CC1 | inactive | inactive | inactive | – | inactive | inactive | – | inactive | – | inactive
7 | NC(=S)C(N)=S | inactive | inactive | inactive | – | inactive | inactive | inactive | inactive | – | –
8 | COc1cc(OC)nc(Oc2cccc(Oc3nc(OC)cc(OC)n3)c2C(=O)O)n1 | inactive | inactive | – | inactive | – | – | inactive | inactive | inactive | –
9 | CC(C)(C)OC(=O)c1ncn2c1[C@@H]1CCCN1C(=O)c1c(Br)cccc1-2 | inactive | inactive | inactive | inactive | inactive | – | – | – | inactive | –
10 | CN(C)CCc1ccc(O)cc1 | inactive | inactive | inactive | – | inactive | inactive | inactive | inactive | – | –
11 | Cc1ncc(CNC(=O)N(CCCl)N=O)c(N)n1 | inactive | inactive | inactive | – | inactive | – | – | – | – | inactive
12 | CCSC(=O)N(CC)C1CCCCC1 | inactive | inactive | – | inactive | inactive | inactive | inactive | inactive | – | –
13 | Nc1cc(Cl)ccc1O | inactive | inactive | – | inactive | – | – | inactive | – | – | –
14 | Cc1nnc2n1-c1sc(CCC(=O)N3CCOCC3)cc1C(c1ccccc1Cl)=NC2 | inactive | inactive | inactive | inactive | inactive | – | – | – | – | inactive
15 | CCN(CC)c1nc(C)cc(OP(=S)(OC)OC)n1 | inactive | inactive | inactive | – | – | inactive | inactive | – | – | –
16 | O=C(NCO)NCO | inactive | inactive | inactive | inactive | inactive | inactive | – | – | – | –
17 | BrCCCCCCBr | inactive | inactive | inactive | inactive | inactive | inactive | – | – | – | –

Row | SMILES | Potency [1] | outcome [2] | outcome [3] | Potency [4] | outcome [5] | outcome [6] | outcome [7] | outcome [8] | outcome [9] | Potency [10]
18 | O=CNC(N1CCN(C(NC=O)C(Cl)(Cl)Cl)CC1)C(Cl)(Cl)Cl (configuration not stated) | inactive | inactive | inactive | inactive | – | inactive | – | – | inactive | –
19 | O=C(Nc1ccccc1)N(Cc1ccc(Cl)cc1)C1CCCC1 | inactive | inactive | inactive | – | inactive | – | – | inactive | – | 54.9 µM (active)
20 | CC1=NNC(=O)N(/N=C/c2cccnc2)C1 | inactive | inactive | inactive | – | inactive | inactive | inactive | – | inactive | –
21 | C[C@]1(O)CC[C@H]2[C@@H]3CCC4=CC(=O)CC[C@]4(C)[C@@]3(F)[C@@H](O)C[C@@]21C | inactive | inactive | inactive | – | – | – | – | inactive | – | –
22 | [Cl][Sn]([Cl])([Cl])[Cl] | inactive | inactive | inactive | inactive | inactive | inactive | – | – | – | –
23 | CCCCOC(=O)[C@@H](C)Oc1ccc(Oc2ccc(C#N)cc2F)cc1 | inactive | inactive | inactive | – | inactive | inactive | – | – | inactive | –
24 | CC(C1CC1)C(O)(Cn1cncn1)c1ccc(Cl)cc1 (configuration not stated) | inactive | inactive | inactive | – | – | inactive | inactive | – | – | –
25 | CCC/C(=N\OCC)C1=C(O)CC(CC(C)SCC)CC1=O (configuration not stated) | inactive | inactive | inactive | inactive | – | inactive | – | – | – | –
26 | CCC(=O)c1ccccc1 | inactive | inactive | – | inactive | inactive | inactive | inactive | inactive | – | inactive
27 | C[C@]12CC[C@H]3[C@@H](CCC4=CC(=O)CC[C@@]43C)[C@@H]1CC[C@@H]2C(=O)O | inactive | inactive | inactive | inactive | – | inactive | – | inactive | – | inactive
28 | CCC#N | inactive | inactive | inactive | inactive | inactive | – | – | inactive | inactive | –
29 | N#Cc1ccncc1 | inactive | inactive | inactive | – | inactive | inactive | inactive | – | – | –
30 | O=[N+]([O-])c1cccc2cccnc12 | inactive | inactive | inactive | – | inactive | inactive | inactive | inactive | – | –
31 | CNNC | inactive | – | inactive | inactive | inactive | inactive | – | inactive | – | inactive
32 | CC(C(=O)c1ccccc1)N(C)C (configuration not stated) | inactive | inactive | – | inactive | inactive | – | inactive | – | – | –
33 | CCN(CC)C(C)C(=O)c1ccccc1 (configuration not stated) | inactive | inactive | – | inactive | inactive | – | inactive | – | – | –
